Screening results from PubChem.
GLS inh: qHTS for Inhibitors of Glutaminase (GLS) | actives 0.21% (n = 410,000) | Potency, µM (titrated, usually from 45.5 µM), for the others: at the highest dose activity change, negative = inhibition, most hits filed as inhibitors | GLS enzymatic activity, qHTS titration | AID 624170, 2012; further: potency means the concentration at half of the fitted maximal effect; on the % scale 0 is the no-effect control and ±100 the full control effect
Target sequence (O94925 whole entry, looked up): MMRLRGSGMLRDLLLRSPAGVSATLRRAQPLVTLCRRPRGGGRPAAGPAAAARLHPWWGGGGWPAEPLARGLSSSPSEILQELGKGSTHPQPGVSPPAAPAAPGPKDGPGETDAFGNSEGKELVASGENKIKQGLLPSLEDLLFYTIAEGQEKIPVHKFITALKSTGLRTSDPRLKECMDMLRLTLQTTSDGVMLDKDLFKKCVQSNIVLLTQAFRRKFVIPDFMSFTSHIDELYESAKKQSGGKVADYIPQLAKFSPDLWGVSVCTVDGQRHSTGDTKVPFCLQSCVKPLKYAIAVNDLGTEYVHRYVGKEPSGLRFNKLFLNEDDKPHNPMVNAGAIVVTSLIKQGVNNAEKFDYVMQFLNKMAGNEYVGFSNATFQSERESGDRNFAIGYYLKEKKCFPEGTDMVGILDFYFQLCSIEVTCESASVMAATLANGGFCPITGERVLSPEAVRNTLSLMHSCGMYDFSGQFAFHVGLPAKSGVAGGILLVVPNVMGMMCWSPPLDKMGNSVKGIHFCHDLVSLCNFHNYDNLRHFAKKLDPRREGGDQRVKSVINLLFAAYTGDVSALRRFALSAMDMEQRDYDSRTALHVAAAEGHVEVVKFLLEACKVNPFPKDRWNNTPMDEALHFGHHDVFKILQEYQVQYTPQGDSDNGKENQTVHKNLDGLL
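hKGA in 45 mM KH2PO4 pH 8.2, 0.02% Tween-20 with pin-transferred compounds; 1 mM L-glutamine (stock) plus glutamate oxidase/HRP/Amplex Red coupling added. Fluorescence read initially and after 30 min at RT.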
KCNH2 3.1 block: qHTS for Inhibitors of KCHN2 3.1: Mutant qHTS; U2OS KCNH2 3.1, thallium flux FluxOr; hits give low values; activity change, % (tested at about 1.8 µM); actives 0.95% (n = 340,000);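 active means maximum activity change below -70%; inconclusive means maximum activity change from -70% to -50%; inactive means maximum activity change above -50%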;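 further: thallium influx rate constant from kinetic fluorescence after stimulation buffer; on the % scale 0 is the no-effect control and ±100 the full control effect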
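Measured as rate of thallium-driven FluxOr signal in transduced U2OS cells carrying the 3.1 channel, read kinetically for 2 min upon stimulation; values are rate constants scaled to DMSO control wells.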
GLP1R ag: qHTS of GLP-1 Receptor Agonists; Glucagon-like peptide 1 receptor (Homo sapiens), P43220; Potency, µM (series often up to 45.6 µM), for the others: top-dose activation, usual class: activators; actives 0.007% (n = 380,000); HEK293 GLP-1R CRE-luciferase, luminescence, 4-6 h; cells express a hypersensitive GLP-1R form; further: potency means the concentration at half of the fitted maximal effect; % of control where 0% means no effect
HEK293 tox: qHTS of GLP-1 Receptor Inverse Agonists: Cytotox Screen; AID 624418, 2012; HEK293 cAMP-luciferase reporter cells, luminescence, 24 h; actives 0.13% (n = 410,000); Potency, µM (series often up to 38.3 µM), for the others: top-dose activity change, negative = inhibition, usual class: inhibitors;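 further: loss of luciferase light is scored as toxicity; potency means the concentration at half of the fitted maximal effect; on the % scale 0 is the no-effect control and ±100 the full control effect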
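Compound-treated cells are incubated 24 hr at 37 deg C under 5% CO2 after a 12 hour attachment period, then luciferase detection reagent is added and luminescence is measured following 12 min at room temperature; lowered signal indicates toxicity.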
GLP1R inv ag: qHTS of GLP-1 Receptor Inverse Agonists (Inhibition Mode); HEK293 GLP-1R CRE-luciferase, luminescence, 24 h; GLP-1R form is constitutively active; Potency, µM (titrated, usually from 38.3 µM), without a hit: top-dose activity change, negative = inhibition, hits mostly inhibitors; actives 1.6% (n = 410,000); further: potency means the concentration at half of the fitted maximal effect; on the % scale 0 is the no-effect control and ±100 the full control effect; nearly all actives have a fitted effect of over 55% in size
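HEK293 cells stably co-expressing a cAMP-responsive luciferase reporter and constitutively active GLP-1R were seeded, incubated 12 h, then exposed to compounds for 24 h at 37 C. Luminescence was read 12 min after detection reagent; inverse agonists lower signal.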
hERG WT inh: qHTS for Inhibitors of KCHN2 3.1: Wildtype qHTS; Voltage-gated inwardly rectifying potassium channel KCNH2 (Homo sapiens), Q12809; U2OS, BacMam KCNH2, thallium flux FluxOr; hits give low values; activity change, % at 1.84 µM; actives 0.37% (n = 340,000); AID 720551, 2013;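 active means maximum activity change below -70%; inconclusive means maximum activity change between -70% and -50%; inactive means maximum activity change above -50%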; further: on the % scale 0 is the no-effect control and ±100 the full control effect
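U2OS cells transduced with wild-type KCNH2 virus are loaded with FluxOr dye for 45 min, and thallium flux is measured in kinetic reads before and after stimulation buffer. Rate constants are normalized to DMSO controls.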
Starred values were filed as active, the others as inactive. Most compounds without a hit are left out; they make up all but 2.8% or so of the library. Unless noted, the call rests on the fitted dose curve; in most records, active means well fitted curve in the direction sought with a large enough effect; inconclusive means small, poorly fitted or top-dose-only effect, or another doubt; inactive means no such curve, though single readings can be large; an effect the other way counts as inactive or inconclusive.

For C/C(=N\N=C1\NC(=O)C(CC(=O)Nc2ccc(C)c(Cl)c2)S1)C(C)(C)C (configuration not stated) the results were GLS inh 13%, KCNH2 3.1 block -30, GLP1R ag 9%, HEK293 tox 16%, GLP1R inv ag 11µM* and hERG WT inh -9.
CCOc1ccccc1NC(=O)c1cc2c(Cl)nc3ccccc3c2s1 was read as GLS inh 0%, GLP1R ag -1%, HEK293 tox -4% and GLP1R inv ag 4%.
Nc1ccccc1SCc1csc(-c2ccc(Cl)cc2)n1 was read as GLS inh 3%, KCNH2 3.1 block -9, GLP1R ag 21%, HEK293 tox 28%, GLP1R inv ag 10µM* and hERG WT inh -4.
Screening CCOc1ccc(-c2n[nH]c(C)c2-c2ccccc2OC)c(O)c1 returned GLS inh -5%, KCNH2 3.1 block 14, GLP1R ag 5%, HEK293 tox inconclusive, GLP1R inv ag 5µM* and hERG WT inh -1.
Cc1nnc(C(C)C)n1C1C[C@H]2CC[C@@H](C1)N2CC[C@H](NC(=O)C1CCC(F)(F)CC1)c1ccccc1 (some centres not stated) was read as GLS inh 0% and GLP1R ag -2%.
Screening O=c1c2cc(C(F)(F)F)ccc2sn1-c1ccccc1 returned GLS inh 11µM*, KCNH2 3.1 block -22, GLP1R ag -4%, HEK293 tox -2%, GLP1R inv ag 2% and hERG WT inh 1.
Screening Cc1nc(C)c(-c2ccc(SCC(=O)Nc3cccc(C)c3C)nn2)s1 returned GLS inh 1%, HEK293 tox 3% and GLP1R inv ag 85%.
`CCCCCC(=O)N1C[C@H](O)[C@@H](n2cc(-c3ccc(F)cc3)nn2)C[C@@H]1c1ccc(Cl)cc1` gave GLS inh 1%, KCNH2 3.1 block -25, GLP1R ag 5%, HEK293 tox inconclusive, GLP1R inv ag 10µM* and hERG WT inh -1.
`C/C(=N\NC(=O)c1cc(-c2cccnc2)nc2ccccc12)c1ccccc1O` gave GLS inh 2%, KCNH2 3.1 block -110*, GLP1R ag 5%, HEK293 tox inconclusive, GLP1R inv ag -24% and hERG WT inh -5.
`CCc1cccc(CC)c1NC(=O)Cn1nnc2sc(-c3ccccc3)cc2c1=O` gave GLS inh 9%, HEK293 tox 0% and GLP1R inv ag 5%.
For CCOc1ccc(/C=N/NC(=O)c2[nH]ncc2Br)c(O)c1 the results were GLS inh 0%, KCNH2 3.1 block -77*, GLP1R ag 1%, HEK293 tox 10%, GLP1R inv ag inconclusive and hERG WT inh 0.
For CS(=O)(=O)N1CCc2cc(C(=O)Nc3ccc(C(F)(F)F)cc3)ccc21 the results were GLS inh -15%, HEK293 tox -18% and GLP1R inv ag -14%.
`Cc1cccc(N(C)C(CNS(=O)(=O)c2ccccc2)c2ccccc2)c1` (configuration not stated) gave GLS inh 24%, HEK293 tox 4% and GLP1R inv ag 10µM*.
